Hits are enriched below; roughly 3.4% of the tested compounds scored in any of these assays.
FBW7 activator – human FBW7 E3 ligase activation, primary screen; Q969H0; AlphaScreen FBW7–phospho-cyclin E peptide binding, activator screen; normalized activity (activation), % at 26.1 µM; actives 0.13% (n = 650,000); AID 1259310; in the data active = normalized activity above about 1.9%;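 note: purified mutant Fbw7 with reduced substrate affinity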
MITF primary – blocks human microphthalmia-associated transcription factor; O75030; AlphaScreen MITF homodimerization, bead proximity signal; inhibition, % at 2.6 µM; actives 0.91% (n = 650,000); in the data active = inhibition above about 50%;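 note: 0% = vehicle wells with protein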
TEAD-YAP inh – TEAD-YAP interaction inhibition | HEK-TIYL cells, TEAD-Gal4/YAP UAS-luciferase luminescence | inhibition, % at 9.12 µM | actives 1.4% (n = 640,000); in the data active = inhibition above about 32%;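 note: 0% = median of test compound wells and 100% = reference inhibitor wells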
GPR151 ag – activates the human receptor GPR151 | Q8TDV0 | PathHunter beta-arrestin GPR151 cells, luminescence | activation, % at 11.2 µM | actives 1% (n = 650,000) | AID 1508602; in the data active = activation above about 4.9%;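 note: 0% = median of compound wells and 100% = cells with positive control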
Target sequence (Q8TDV0 whole entry, looked up): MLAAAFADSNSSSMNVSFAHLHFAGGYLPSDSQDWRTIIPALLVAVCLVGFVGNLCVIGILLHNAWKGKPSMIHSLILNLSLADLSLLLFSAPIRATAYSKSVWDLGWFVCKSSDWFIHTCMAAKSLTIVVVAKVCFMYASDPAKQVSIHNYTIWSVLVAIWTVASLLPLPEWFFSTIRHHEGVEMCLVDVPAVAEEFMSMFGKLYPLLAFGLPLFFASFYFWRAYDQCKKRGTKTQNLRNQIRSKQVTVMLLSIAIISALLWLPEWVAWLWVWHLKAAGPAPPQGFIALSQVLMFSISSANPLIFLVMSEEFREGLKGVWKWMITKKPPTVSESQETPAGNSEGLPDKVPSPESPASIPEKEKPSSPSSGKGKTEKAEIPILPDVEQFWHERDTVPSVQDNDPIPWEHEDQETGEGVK
* marks the source's active call; other numbers are inactive results.

Results for CCOC(=O)c1c(-c2ccc(F)cc2)csc1NC(=O)CN1CCOCC1 ?
FBW7 activator: 0; MITF primary: -6; TEAD-YAP inh: -2; GPR151 ag: 0

What do the screens show for `Cc1ccc2nc(NC(=O)c3cccc4ccccc34)sc2c1`?
FBW7 activator: 0; MITF primary: 14; TEAD-YAP inh: 37*; GPR151 ag: 1

How did CCn1ncc(C2=NOC(C(=O)NCc3ccco3)C2)c1C (centres undefined) do in these assays?
FBW7 activator: 0; MITF primary: -20; TEAD-YAP inh: 45*; GPR151 ag: 0

Results for CC(c1ccon1)N(C)C(=O)c1cc(COc2cccc3cnccc23)on1 (centres undefined) ?
FBW7 activator: 0; MITF primary: 14; TEAD-YAP inh: 34*; GPR151 ag: -1

How did Cc1ccc(-c2cc(C(=O)Nc3ccccc3Cl)c3ccccc3n2)cc1 do in these assays?
FBW7 activator: 0; MITF primary: 15; TEAD-YAP inh: 2; GPR151 ag: 0

What do the screens show for `COc1cccc(C2=CC(c3cc(Br)ccc3F)n3ncnc3N2)c1` (centres undefined)?
FBW7 activator: 0; MITF primary: 1; TEAD-YAP inh: 47*; GPR151 ag: 0

How did Cc1ccc(-c2cccc3cnc(Nc4cccc(C(=O)NC5CC5)c4)nc23)cn1 do in these assays?
FBW7 activator: 0; MITF primary: 30; TEAD-YAP inh: 33*; GPR151 ag: 1

What do the screens show for `O=C(O)c1cc(N=Cc2c(O)n(Cc3ccco3)c(=O)[nH]c2=O)ccc1Cl`?
FBW7 activator: 0; MITF primary: 76*; TEAD-YAP inh: 5; GPR151 ag: 0

How did COc1ccc2c(c1)CC(C(=O)Nc1ccc(-c3cn[nH]c3C)cc1OCCO)CO2 (centres undefined) do in these assays?
FBW7 activator: 1; MITF primary: 20; TEAD-YAP inh: 55*; GPR151 ag: -1

What do the screens show for `NC(=O)Nc1ccc(C(=O)Nc2ccccc2-c2ccccc2)cc1`?
FBW7 activator: 0; MITF primary: 2; TEAD-YAP inh: 3; GPR151 ag: 0

How did c1cnc(Nc2nc3ncnc(Nc4ccc(N5CCOCC5)cc4)c3[nH]2)nc1 do in these assays?
FBW7 activator: 0; MITF primary: 17; TEAD-YAP inh: 53*; GPR151 ag: -2

How did CCOc1ccc(C(=O)NCCC2=CCCCC2)cc1 do in these assays?
FBW7 activator: 1; MITF primary: 18; TEAD-YAP inh: -11; GPR151 ag: -3

How did CC(=O)OCCc1ccc(N2C(=O)c3ccccc3C2=O)cc1 do in these assays?
FBW7 activator: 0; MITF primary: -4; TEAD-YAP inh: -3; GPR151 ag: -1

How did O=C(Nc1ccc(Oc2ccccc2)cc1)c1ccc(F)c(S(=O)(=O)NCCc2ccccc2)c1 do in these assays?
FBW7 activator: 0; MITF primary: -4; TEAD-YAP inh: 40*; GPR151 ag: 0

What do the screens show for `CC(=O)N1CC(C)Sc2cc(S(=O)(=O)NCc3ccccc3)ccc21` (centres undefined)?
FBW7 activator: 0; MITF primary: 4; TEAD-YAP inh: 10; GPR151 ag: 0

What do the screens show for `CCCCC(=O)Nc1cc(OC)c(OC)cc1C(=O)O`?
FBW7 activator: 2.2*; MITF primary: -1; TEAD-YAP inh: 5; GPR151 ag: 1

What do the screens show for `COc1ccc(C(C)=O)cc1COC(=O)c1ccc(OC)c([N+](=O)[O-])c1`?
FBW7 activator: 0; MITF primary: -9; TEAD-YAP inh: 14; GPR151 ag: 1

What do the screens show for `O=C(CNc1ccncc1)c1c[nH]c2ccccc12`?
FBW7 activator: 0; MITF primary: -12; TEAD-YAP inh: 83*; GPR151 ag: 2

How did CCOC(=O)c1cnc2c(OC)cccc2c1Nc1ccc(OC)c(OC)c1 do in these assays?
FBW7 activator: 0; MITF primary: 17; TEAD-YAP inh: 45*; GPR151 ag: 0

Results for CCOC(=O)c1cc(C)sc1NC(=O)c1cc(-c2ccc(CC(C)C)cc2)nc2ccccc12 ?
FBW7 activator: 0; MITF primary: 0; TEAD-YAP inh: 3; GPR151 ag: 0

How did CC(=O)N/C(=C\c1ccccc1)C(=O)NC1CCCC1 do in these assays?
FBW7 activator: 0; MITF primary: 16; TEAD-YAP inh: -3; GPR151 ag: 0

What do the screens show for `O=c1c(-c2nncn2-c2ccccc2)coc2c(O)c(O)ccc12`?
FBW7 activator: 0; MITF primary: 53*; TEAD-YAP inh: -2; GPR151 ag: -2

Results for Cc1nc(-c2c(C(F)(F)F)oc3c(C)c(C)ccc3c2=O)cs1 ?
FBW7 activator: 0; MITF primary: -5; TEAD-YAP inh: -11; GPR151 ag: -1

How did COc1ccccc1CN1CCCCCC1 do in these assays?
FBW7 activator: 0; MITF primary: 18; TEAD-YAP inh: 2; GPR151 ag: 1

Results for Cc1nc(NCCC2=CCCCC2)c2c3c(sc2n1)CCC3 ?
FBW7 activator: 0; MITF primary: -6; TEAD-YAP inh: 4; GPR151 ag: -1

Results for CCN(CC(=O)NC(C)C)C(=O)Cc1ccc(Br)cc1 ?
FBW7 activator: 0; MITF primary: -1; TEAD-YAP inh: -2; GPR151 ag: 0

Results for CCOc1ccccc1NS(=O)(=O)c1ccc(OC)cc1 ?
FBW7 activator: 1; MITF primary: 13; TEAD-YAP inh: 47*; GPR151 ag: 1

How did Cc1ccc(C(=O)N(CCO)Cc2cc3cc(C)ccc3[nH]c2=O)cc1 do in these assays?
FBW7 activator: 0; MITF primary: 4; TEAD-YAP inh: -7; GPR151 ag: 2

What do the screens show for `Clc1cc(Br)ccc1OCCCn1ccnc1`?
FBW7 activator: 0; MITF primary: 43; TEAD-YAP inh: 4; GPR151 ag: 0

How did Cc1ncn(-c2ccc(Nc3nccc(NC4CCN(C(=O)OC(C)(C)C)C4)n3)cc2)n1 (centres undefined) do in these assays?
FBW7 activator: 0; MITF primary: 7; TEAD-YAP inh: 46*; GPR151 ag: 1

How did O=S(=O)(c1ccc2c(c1)OCCO2)N1CCCC(N2CCOCC2)C1 (centres undefined) do in these assays?
FBW7 activator: 0; MITF primary: 2; TEAD-YAP inh: -8; GPR151 ag: 1

Results for O=C(Nc1ccccc1)Nc1ccc(S(=O)(=O)Nc2cccc(C(F)(F)F)c2)cc1 ?
FBW7 activator: 0; MITF primary: 0; TEAD-YAP inh: -2; GPR151 ag: 0

How did COc1ccc(C2C=C(c3cccc(Br)c3)Nc3nnnn32)cc1OC (centres undefined) do in these assays?
FBW7 activator: 0; MITF primary: 0; TEAD-YAP inh: 3; GPR151 ag: 1

How did Cn1nnc(-c2ccc(Nc3nccc(-c4cc(C#N)cc(N5CCCC(O)C5)c4)n3)cc2)n1 (centres undefined) do in these assays?
FBW7 activator: 0; MITF primary: 0; TEAD-YAP inh: 63*; GPR151 ag: 1

Results for Clc1cccc(Nc2nc3nonc3nc2N2CCOCC2)c1 ?
FBW7 activator: 0; MITF primary: 3; TEAD-YAP inh: 57*; GPR151 ag: 1

What do the screens show for `COC(=O)c1ccccc1N(Cc1ccccc1)S(=O)(=O)c1ccc(OC)cc1`?
FBW7 activator: 0; MITF primary: -1; TEAD-YAP inh: 51*; GPR151 ag: -1

Compound activity (PubChem BioAssay)
